Compounds with a hit are over-represented: about 2.2% of the library has one in this group of screens.
Mito fusion yeast – inhibitors of mitochondrial division or activators of mitochondrial fusion | AID 485298 | S. cerevisiae fusion-defective mutant growth rescue, CellTiterGlo 48 h | Potency, µM (top dose mostly 46.1 µM), inactives show at the top dose growth rescue (activation), actives largely listed as activators | 320,000 tested, 0.23% active; note: % of control where 0% means no effect; nearly all actives have a fitted effect of over 45% in size
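Temperature-sensitive fusion-defective S. cerevisiae (e.g. fzo1-1, mgm1-5) were grown with compound in YPEG medium (3% ethanol, 3% glycerol) for 48 hours at 37C. Growth rescue was measured as viability by CellTiterGlo luminescence after 10 minutes at ambient.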
aSyn yeast inh – inhibitors of alpha-synuclein toxicity in yeast | Yeast expressing alpha-synuclein, growth rescue, BacTiter-Glo, 24 h | Potency, µM (top dose mostly 46.1 µM), without a hit: at the highest dose growth rescue (activation), usual class: activators | 370,000 tested, 0.14% active | AID 652106; note: % of control where 0% means no effect; nearly all actives have a fitted effect of over 65% in size
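Screening used galactose-induced yeast with toxic alpha-synuclein levels, exposed to compound for 24 hr at 30 deg C. Cell growth, read with BacTiter-Glo luminescence, gave the measured signal.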
TDP-43 yeast inh – TDP-43 toxicity inhibition in yeast | 410,000 tested, 1.8% active | Potency, µM (doses to about 46.1 µM), without a hit: at the highest dose growth rescue (activation), hits mostly activators | TDP-43 expressing yeast growth rescue, BacTiter-Glo, 24 h | AID 652104; note: % of control where 0% means no effect; nearly all actives have a fitted effect of over 50% in size
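Yeast expressing TDP-43 (pregrown in raffinose, seeded at OD600=0.02 in galactose medium) exposed to compounds 24 hr at 30 deg C. Growth read by BacTiter-Glo luminescence; rescue of toxicity appears as increased signal.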
Abeta yeast res – restores growth of yeast expressing A-beta42 peptide; yeast expressing A-beta42, growth rescue, OD600, 48 h; response scale: 0% DMSO, 100% iron-clioquinol control; Potency, µM (highest dose often 46.1 µM), usual class: activators; 410,000 tested, 0.063% active; note: nearly all actives have a fitted effect of over 55% in size
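Growth rescue measured by 600 nm absorbance after 48 h yeast culture at 30 C with compound. Values normalized between DMSO and an equimolar ferric chloride plus clioquinol control.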
FUS suppressor – FUS proteinopathy suppression in yeast. S. cerevisiae FUS-expressing, growth rescue, OD600, 24 h. Potency, µM (doses to about 76.6 µM), actives largely listed as activators. 390,000 tested, 0.24% active;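 note: plate controls were DMSO vehicle for no effect and reference control for full effect; nearly all actives have a fitted effect of over 55% in size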
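S. cerevisiae expressing FUS from galactose induction served as the toxicity model. Growth after 24hr at 30C, read as absorbance at 600 nm, indicates suppression of toxicity; compounds dosed at several concentrations.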
Active calls of the source: *; ! = not active in a repeat; [ ] = dose if it differs, or a comment. Calls come from the whole dose curve; as a rule, active = well fitted curve in the direction sought with a large enough effect; inconclusive = small, poorly fitted or top-dose-only effect, or another doubt; inactive = no such curve, though single readings can be large; an effect the other way counts as inactive or inconclusive. Potency is the fitted concentration of half-maximal effect.

COc1ccc(CNc2oc(COc3cccc(C)c3)nc2C#N)cc1 was read as TDP-43 yeast inh 22µM*, Abeta yeast res inactive and FUS suppressor inactive.
`CCOC(=O)c1ccc2oc(=O)n(Cc3ccccc3)c2c1` gave TDP-43 yeast inh 7.9µM*, Abeta yeast res inactive and FUS suppressor inactive.
`N#Cc1c(N2CCSCC2)nsc1-c1ccccc1Cl` gave Mito fusion yeast -20%, aSyn yeast inh -14%, TDP-43 yeast inh 10µM*, Abeta yeast res inactive and FUS suppressor inactive.
`Cc1cc2c(n1-c1ccc(C(=O)NCC(C)c3ccccc3)cc1)CCCC2` (stereo not given) gave TDP-43 yeast inh 16%, Abeta yeast res inactive and FUS suppressor inactive.
CC(=O)c1ccc(N2CCN(C(=O)c3ccc4c(Cl)c5c(nc4c3)CCCC5)CC2)cc1 was read as Mito fusion yeast 2%.
CS(=O)(=O)Nc1ccc([N+](=O)[O-])cc1Oc1ccccc1 was read as Mito fusion yeast 23µM*!, aSyn yeast inh -21%, TDP-43 yeast inh 24%, Abeta yeast res inactive and FUS suppressor inactive.
For O=C(C[N+]1(CCO)CCOCC1)c1cccc2ccccc12 the results were aSyn yeast inh -8%.
`COc1ccc(NC(=O)c2cnn(-c3ccc(C)cc3)c2-n2cccc2)cc1Cl` gave TDP-43 yeast inh 6%, Abeta yeast res inactive and FUS suppressor inactive.
`Cc1ccc(-c2noc(C3CCCN(C(=O)c4ccccc4Br)C3)n2)cc1` (stereo not given) gave Mito fusion yeast 7%, aSyn yeast inh 0%, TDP-43 yeast inh 13µM*, Abeta yeast res inactive and FUS suppressor inactive.
Screening O=C(CSc1nc2ccsc2c(=O)n1Cc1ccccc1F)NCc1ccccc1 returned TDP-43 yeast inh -1%, Abeta yeast res inactive and FUS suppressor inactive.
COc1ccc(OC)c(NC(=O)COC(=O)c2nc(Cl)ccc2Cl)c1 was read as Mito fusion yeast 3%, aSyn yeast inh 4%, TDP-43 yeast inh 12%, Abeta yeast res inactive and FUS suppressor inactive.
Screening N/C(=N\OC(=O)c1ccc(Cl)c([N+](=O)[O-])c1)c1ccccn1 returned Mito fusion yeast 1%, aSyn yeast inh -6%, TDP-43 yeast inh 16µM*, Abeta yeast res inactive and FUS suppressor inactive.
`COc1c(F)cccc1C1=CC(=O)C[C@H](c2ccc(F)cc2)C1` gave aSyn yeast inh 5%, TDP-43 yeast inh 18µM*, Abeta yeast res inactive and FUS suppressor inactive.
O=C(Nc1cccn(Cc2c(Cl)cccc2Cl)c1=O)c1c(Cl)cccc1Cl was read as Mito fusion yeast -14%, aSyn yeast inh -7%, TDP-43 yeast inh 10µM*, Abeta yeast res inactive and FUS suppressor inactive.
For O=C1C=C(c2ccccc2)OC(c2ccccc2)O1 (stereo not given) the results were Mito fusion yeast 0%, aSyn yeast inh 11%, TDP-43 yeast inh 13µM*, Abeta yeast res inactive and FUS suppressor inactive.
For OCc1cccc(-c2cnc3c(Nc4cccc(OC(F)(F)C(F)F)c4)nccn23)c1 the results were aSyn yeast inh -7%, TDP-43 yeast inh 20µM*, Abeta yeast res inactive and FUS suppressor inconclusive.
Screening COc1ccc(CCNC(=O)CCc2c(C)nc3cc(-c4ccccc4OC)nn3c2C)c(OC)c1 returned TDP-43 yeast inh 18µM*, Abeta yeast res inactive and FUS suppressor inconclusive.
For CCOc1ccc(NC(=O)CC2C(=O)N(c3ccccc3)C(=O)N2CCc2sccc2C)cc1 (stereo not given) the results were TDP-43 yeast inh 12%, Abeta yeast res inactive and FUS suppressor inconclusive.
Screening O=C(Nc1c(Cl)cc([N+](=O)[O-])cc1Cl)c1cc(Cl)cc(Cl)c1O returned aSyn yeast inh -86%.
O=C(NC1CCCCN(Cc2ccc(Cl)cc2)C1=O)c1cccc(C(F)(F)F)c1 (stereo not given) was read as FUS suppressor inactive.
For O=C1CC(c2ccc(O)cc2)Oc2cc(O)cc(O)c21 (stereo not given) the results were Mito fusion yeast -3%, aSyn yeast inh 2%, TDP-43 yeast inh 9%, Abeta yeast res inactive and FUS suppressor inactive.
COc1nc(NC23CC4CC(CC(C4)C2)C3)nc(OC)n1 was read as Mito fusion yeast -3%, aSyn yeast inh 13%, TDP-43 yeast inh 14µM*, Abeta yeast res inactive and FUS suppressor inactive.
For COc1cccc(NC(=O)c2oc3ccccc3c2NC(C)=O)c1 the results were Mito fusion yeast 2%, aSyn yeast inh -1%, TDP-43 yeast inh -11%, Abeta yeast res inactive and FUS suppressor inactive.
COc1ccc(-n2c(SCC(=O)NCC3CCCO3)nnc2-c2ccncc2)cc1 (stereo not given) was read as FUS suppressor inactive.
For COc1cc(OC)cc(-c2sc3ccc(OC)cc3c2C#CCCO)c1 the results were Mito fusion yeast 1%, aSyn yeast inh 2%, TDP-43 yeast inh 0%, Abeta yeast res inactive and FUS suppressor inconclusive.
For O=S(=O)(Nc1ccccc1)c1ccc(-c2cnc(C3CC3)o2)cc1 the results were Mito fusion yeast 1%, aSyn yeast inh -15%, TDP-43 yeast inh 35µM*, Abeta yeast res inactive and FUS suppressor inactive.
COc1cn(CC(=O)Nc2ccccc2)c(CN2CCCCC2)cc1=O was read as TDP-43 yeast inh inconclusive, Abeta yeast res inactive and FUS suppressor inactive.
COC(=O)[C@]12CCCCC=C1N(CCc1ccc(OC)c(OC)c1)C(=O)[C@H](CC(=O)NCC13CC4CC(CC(C4)C1)C3)C2 was read as aSyn yeast inh -1%, TDP-43 yeast inh -12%, Abeta yeast res inactive and FUS suppressor 8.9µM*.
Cc1nc2scc(C)n2c(=O)c1S(=O)(=O)N1CCN(c2ccccc2)CC1 was read as Mito fusion yeast 2%, aSyn yeast inh -46%, TDP-43 yeast inh -21%, Abeta yeast res inactive and FUS suppressor inactive.
COc1cccc(C(=O)Nc2nc(-c3ccccc3)c(-c3ccccc3)o2)c1 was read as Mito fusion yeast 24%, aSyn yeast inh inconclusive, TDP-43 yeast inh 20µM*, Abeta yeast res 16µM* and FUS suppressor inactive.
For CCN(CC)c1ccc(-c2nnc(SCC(=O)NCc3ccco3)n2CC)cc1 the results were aSyn yeast inh -4%.

Assay outcomes (PubChem)
